Measurements taken from PubChem BioAssay (NCI).
“And” between values parts separate entries of the source, which are not always exact repeats. Equal entries are not always repeated. Compounds without any hit were thinned out: in the full panel of roughly 79,000, 15% have a hit. The source holds several records for some structures; these can differ, active in one and inactive in another. The source made the active and inactive calls. No stated cut-off is given here; in the data, active means growth inhibition above about 70%; inactive means the rest.

Key:
[1] = NCI Yeast Anticancer Drug Screen. Data for the wt1 strain (AID 149);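 further: 0% = growth of vehicle-treated wt1 cultures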; settings: S. cerevisiae wt1 strain (SPY 50644) growth inhibition, stronger effect = higher value
Outline: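 Measured: growth of wt1 yeast under compound versus vehicle treatment, reported as inhibition.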

[2] = NCI Yeast Anticancer Drug Screen. Data for the rad50EPP+ strain (AID 151);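 further: 0% = growth of vehicle-treated control cultures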; settings: S. cerevisiae rad50 mutant strain, stronger effect = higher value
Outline: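 Genetically defined yeast (rad50EPP+, DNA damage repair alteration) is grown with compound, and inhibition of growth is expressed relative to vehicle-treated controls.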

[3] = NCI Yeast Anticancer Drug Screen. Data for the mgt1 strain (AID 153); settings: S. cerevisiae mgt1 mutant growth inhibition, stronger effect = higher value
Outline: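 In the mgt1 strain, test compounds were added and growth inhibition was determined relative to vehicle-treated controls.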

[4] = NCI Yeast Anticancer Drug Screen. Data for the rad50 strain (AID 155);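 further: 0% = growth of vehicle-only cultures of the same strain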; settings: S. cerevisiae rad50 strain growth inhibition, stronger effect = higher value
Outline: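 Growth of the mutant yeast was measured after compound exposure and referenced to vehicle-treated cultures.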

[5] = NCI Yeast Anticancer Drug Screen. Data for the mec2-1 strain (AID 157); settings: S. cerevisiae mec2-1 strain, stronger effect = higher value
Outline: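 Each compound was tested on mec2-1 yeast, a strain altered in DNA damage repair or cell cycle control. Growth inhibition is reported relative to vehicle.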

[6] = NCI Yeast Anticancer Drug Screen. Data for the rad14 strain (AID 159);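 further: 0% = growth of vehicle-treated control cultures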; settings: S. cerevisiae rad14 strain growth inhibition, stronger effect = higher value
Outline: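 Here, inhibition of yeast growth was measured after compound exposure, using a strain with a genetic defect in DNA damage repair and vehicle-treated cultures as the reference.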

[7] = NCI Yeast Anticancer Drug Screen. Data for the sgs1 mgt1 strain (AID 161);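 further: 0% = growth of cultures given vehicle only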; settings: S. cerevisiae sgs1 mgt1 strain, stronger effect = higher value
Outline: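 Inhibition of yeast growth, normalised to vehicle-treated controls, is reported for a strain bearing genetic alterations in DNA damage repair.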

[8] = NCI Yeast Anticancer Drug Screen. Data for the CLN2oe strain (AID 163);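 further: 0% = growth of vehicle-only control cultures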; settings: S. cerevisiae CLN2oe strain, stronger effect = higher value
Outline: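 First, the altered yeast strain was treated with each compound; second, its growth was measured; finally, inhibition was derived by comparison with vehicle controls.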

[9] = NCI Yeast Anticancer Drug Screen. Data for the cln2 rad14 strain (AID 165);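 further: 0% = growth equal to vehicle treated cultures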; settings: S. cerevisiae cln2 rad14 strain, stronger effect = higher value
Outline: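 Test compounds were added to cln2 rad14 yeast cultures; inhibition of growth was then determined by comparison with vehicle treatment.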

[10] = NCI Yeast Anticancer Drug Screen. Data for the bub3 strain (AID 167); settings: S. cerevisiae bub3 mutant strain, stronger effect = higher value
Outline: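 Whole-cell yeast assay. The mutant strain was incubated with compounds, and growth inhibition was determined by comparison with vehicle-treated cells.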

[11] = NCI Yeast Anticancer Drug Screen. Data for the sgs1 strain (AID 173);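 further: 0% = growth of vehicle-only control cultures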; settings: S. cerevisiae sgs1 mutant, stronger effect = higher value
Outline: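 Vehicle-treated cultures served as reference for growth inhibition of a yeast strain altered in DNA damage repair or cell cycle control after compound exposure.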

[12] = NCI Yeast Anticancer Drug Screen. Data for the mlh1 rad18 strain (AID 175); settings: S. cerevisiae mlh1 rad18 strain growth inhibition, stronger effect = higher value
Outline: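 Inhibition values reflect reduced growth of mutant yeast versus vehicle-treated controls following compound exposure; the mutations affect DNA damage repair.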

[13] = NCI Yeast Anticancer Drug Screen. Data for the rad18 strain (AID 177); settings: S. cerevisiae rad18 mutant growth inhibition, stronger effect = higher value
Outline: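 Steps: expose repair-mutant yeast to compound; measure growth; express as inhibition relative to vehicle control.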

[14] = NCI Yeast Anticancer Drug Screen. Data for the wt2 strain (AID 169);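 further: 0% = growth of vehicle-treated yeast cultures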; settings: S. cerevisiae wt2 strain growth inhibition, stronger effect = higher value
Outline: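 The panel's yeast strains carry defined changes in DNA repair or cell cycle genes. Each strain is grown with compound, and growth loss is scored relative to vehicle.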

[15] = NCI Yeast Anticancer Drug Screen. Data for the mlh1 strain (AID 171);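 further: 0% = growth of vehicle-treated control cultures of the same strain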; settings: S. cerevisiae mlh1 strain growth inhibition, stronger effect = higher value
Outline: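 Inhibition values reflect reduced yeast growth in the presence of compound, referenced to vehicle controls, using a strain chosen for its alteration in DNA repair or cell cycle control.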

[16] = NCI Yeast Anticancer Drug Screen. Data for the rad52 strain (AID 147);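 further: 0% = growth of vehicle-treated control cultures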; settings: S. cerevisiae rad52 mutant growth inhibition, stronger effect = higher value
Outline: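 Inhibition of yeast growth, referenced to vehicle controls, was the measured output for a strain with defective DNA damage repair.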

[17] = at 5.0 µM (retest, dose inferred, filed as 0.5)
[18] = at 50.0 µM (retest, dose inferred, filed as 5.0)

Measured: growth inhibition

CCC(C)OC(=O)Nc1ccc(C)c(NC(=O)OC(C)CC)c1 (stereo unspecified)
inactive: [1]; at 1.2 µM -3% | [1]; at 3.7 µM 0% | [1]; at 11.0 µM -5% | [1]; at 33.0 µM 2% | [2]; at 1.2 µM -2% | [2]; at 3.7 µM -5% | [2]; at 11.0 µM -1% | [2]; at 33.0 µM 11% | [3]; at 1.2 µM -2% | [3]; at 3.7 µM -2% | [3]; at 11.0 µM -1% | [3]; at 33.0 µM 1% | [4]; at 1.2 µM 1% | [4]; at 3.7 µM 1% | [4]; [17] 4% | [4]; at 11.0 µM 2% | [4]; at 33.0 µM 9% | [4]; at 50.0 µM 54% | [5]; at 1.2 µM -2% | [5]; at 3.7 µM 0% | [5]; [17] -11% | [5]; at 11.0 µM -2% | [5]; at 33.0 µM 2% | [5]; [18] 18% | [6]; at 1.2 µM 0% | [6]; at 3.7 µM 2% | [6]; at 11.0 µM 1% | [6]; at 33.0 µM 6% | [7]; [17] 1% | [8]; at 1.2 µM 3% | [8]; at 3.7 µM 2% | [8]; at 11.0 µM 7% | [8]; at 33.0 µM 22% | [9]; [17] -4% | [10]; at 1.2 µM -3% | [10]; at 3.7 µM -2% | [10]; [17] 2% | [10]; at 11.0 µM -3% | [10]; at 33.0 µM 4% | [11]; at 1.2 µM -5% | [11]; at 3.7 µM -5% | [11]; at 11.0 µM -5% | [11]; at 33.0 µM 9% | [12]; [17] 12% | [13]; at 1.2 µM -4% | [13]; at 3.7 µM -5% | [13]; at 11.0 µM -8% | [13]; at 33.0 µM 6%
active: [1]; at 100.0 µM 73% | [2]; at 100.0 µM 74% | [3]; at 100.0 µM 96% | [4]; [18] 76% | [4]; at 100.0 µM 96% | [5]; at 50.0 µM 76% | [5]; at 100.0 µM 90% | [6]; at 100.0 µM 94% | [7]; [18] 85% | [7]; at 50.0 µM 79.4% | [8]; at 100.0 µM 95% | [9]; [18] 74% | [9]; at 50.0 µM 80% | [10]; [18] 83% | [10]; at 50.0 µM 75% | [10]; at 100.0 µM 94% | [11]; at 100.0 µM 96% | [12]; [18] 89% | [12]; at 50.0 µM 79.5% | [13]; at 100.0 µM 96%

Nc1ccn(C2OC(COP(=O)(O)O)C(O)C2O)c(=O)n1 (stereo unspecified)
active: [2]; at 100.0 µM 72% | [7]; [18] 75% | [11]; at 33.0 µM 82% | [11]; at 100.0 µM 86%
78.3% (active) and -3% (inactive): [4]; at 50.0 µM
inactive: [1]; at 1.2 µM -11% | [1]; at 3.7 µM 1% | [1]; at 11.0 µM 2% | [1]; at 33.0 µM 0% | [1]; at 100.0 µM 1% | [2]; at 1.2 µM -5% | [2]; at 3.7 µM -2% | [2]; at 11.0 µM 8% | [2]; at 33.0 µM 37% | [3]; at 1.2 µM 2% | [3]; at 3.7 µM 4% | [3]; at 11.0 µM 2% | [3]; at 33.0 µM 3% | [3]; at 100.0 µM 14% | [4]; at 1.2 µM 0% | [4]; at 3.7 µM 9% | [4]; [17] 38% | [4]; at 11.0 µM 11% | [4]; at 33.0 µM 33% | [4]; [18] 42% | [4]; at 100.0 µM 52% | [5]; at 1.2 µM 0% | [5]; at 3.7 µM 5% | [5]; [17] 3% | [5]; at 11.0 µM 8% | [5]; at 33.0 µM 11% | [5]; [18] 19% | [5]; at 50.0 µM -9.35% and -12.8% | [5]; at 100.0 µM -3% | [6]; at 1.2 µM -1% | [6]; at 3.7 µM 6% | [6]; at 11.0 µM 4% | [6]; at 33.0 µM 5% | [6]; at 100.0 µM 7% | [7]; [17] 47% | [8]; at 1.2 µM -4% | [8]; at 3.7 µM -2% | [8]; at 11.0 µM -6% | [8]; at 33.0 µM -15% | [8]; at 100.0 µM -5% | [9]; [17] -4% | [9]; [18] -10% | [9]; at 50.0 µM -40.1% and -51.6% | [10]; at 1.2 µM -2% | [10]; at 3.7 µM -6% | [10]; [17] -5% | [10]; at 11.0 µM -5% | [10]; at 33.0 µM -12% | [10]; [18] -4% | [10]; at 50.0 µM -32.9% and 0.5% | [10]; at 100.0 µM -10% | [14]; at 1.2 µM -1% | [14]; at 3.7 µM -1% | [14]; at 11.0 µM -1% | [14]; at 33.0 µM 1% | [14]; at 100.0 µM 12% | [15]; at 1.2 µM 1% | [15]; at 3.7 µM 8% | [15]; at 11.0 µM 0% | [15]; at 33.0 µM 7% | [15]; at 100.0 µM 26% | [11]; at 1.2 µM 21% | [11]; at 3.7 µM 43% | [11]; at 11.0 µM 68% | [12]; [17] 13% | [12]; [18] -5% | [12]; at 50.0 µM 21.4% and -23.4% | [13]; at 1.2 µM -1% | [13]; at 3.7 µM -4% | [13]; at 11.0 µM -8% | [13]; at 33.0 µM -15% | [13]; at 100.0 µM -22%
87.4% (active) and 16.2% (inactive): [7]; at 50.0 µM

CCCCOC(=O)Nc1ccc(C)c(NC(=O)OCCCC)c1
inactive: [16]; at 1.2 µM -4% | [16]; at 3.7 µM -1% | [16]; at 11.0 µM 15% | [16]; at 33.0 µM 26% | [16]; at 100.0 µM 34% | [2]; at 1.2 µM 2% | [2]; at 3.7 µM 5% | [2]; at 11.0 µM 27% | [2]; at 33.0 µM 36% | [2]; at 100.0 µM 44% | [3]; at 1.2 µM -9% | [3]; at 3.7 µM -8% | [3]; at 11.0 µM -4% | [3]; at 33.0 µM 8% | [3]; at 100.0 µM 18% | [4]; at 1.2 µM -5% | [4]; at 3.7 µM -3% | [4]; [17] 3% | [4]; at 11.0 µM 9% | [4]; at 33.0 µM 19% | [4]; at 100.0 µM 42% | [5]; at 1.2 µM -6% | [5]; at 3.7 µM -11% | [5]; [17] -2% | [5]; at 11.0 µM -6% | [5]; at 33.0 µM 7% | [5]; [18] 69%
active: [4]; [18] 78% | [4]; at 50.0 µM 89.9% | [5]; at 50.0 µM 94.3%
